Records with an inconclusive call do not appear. Activity calls are given as the source filed them. How the source made its calls: active means hit-call score of the fitted dose curve at least 0.9, where 1 is the maximum; inconclusive means response in the unintended direction; inactive means score below 0.9.
The compounds below were run against human Serotonin, 5-Hydroxytryptamine Receptor 5A (5HT5A), HTR5A (gene 3361) (UniProt P47898) (assay: NVS_GPCR_h5HT5A: NovaScreen (NVS) G Protein-Coupled Receptor Assay for human Serotonin, 5-Hydroxytryptamine Receptor 5A (5HT5A) (AID 2283251)).
Procedure: NVS_GPCR_h5HT5A is a biochemical, single-readout assay that uses extracted gene-proteins from HEK293 in a cell-free assay. Measurements were taken 1 hour after chemical dosing in a 96-well plate.NVS_GPCR_h5HT5A is one of one assay component(s) measured or calculated from the NVS_GPCR_h5HT5A assay. It is designed to make measurements of radioligand binding, a form of binding reporter, as detected with scintillation counting signals by Filter-based radiodetection technology.Data from the assay component NVS_GPCR_h5HT5A was analyzed into 1 assay endpoint. This assay endpoint, NVS_GPCR_h5HT5A, was analyzed in the positive analysis fitting direction relative to DMSO as the negative control and baseline of activity. Using a type of binding reporter, loss-of-signal activity can be used to understand changes in the binding as they relate to the gene HTR5A. Furthermore, this assay endpoint can be referred to as a primary readout, because the performed assay has only produced 1 assay endpoint. To generalize the intended target to other relatable targets, this assay endpoint is annotated to the gpcr intended target family, where the subfamily is rhodopsin-like receptor.
Binding assays used specific radioligands (tritiated, iodinated) with non-radioactive competitive displacement ligands in agonist or antagonist protocols (as indicated) and various reference compounds and inhibitors to titrate specific binding to receptors and transporters. Most enzyme assays (CYPs, kinases, phosphatases, proteases, HDACs) used recombinant protein and specific substrates (fluorescence mostly, some colorimetric and radioactive) and inhibitors, followed by a biochemical separation of substrate and product. All assays for the biochemical HTS were initially run in duplicate at a single concentration (10 uM for CYP450 assays and 25 uM for all others). […] Each assay was run with positive and negative controls, and concurrent controls on every plate. The follow-up (secondary) screen tested active chemical-pairs in concentration series, as well as a few additional assays not tested in the primary screen, some selected negative inactives, and several cases re-run in the concentration series for confirmatory purposes.

Sequence of human Serotonin, 5-Hydroxytryptamine Receptor 5A (5HT5A), HTR5A (gene 3361) (P47898 whole entry, looked up): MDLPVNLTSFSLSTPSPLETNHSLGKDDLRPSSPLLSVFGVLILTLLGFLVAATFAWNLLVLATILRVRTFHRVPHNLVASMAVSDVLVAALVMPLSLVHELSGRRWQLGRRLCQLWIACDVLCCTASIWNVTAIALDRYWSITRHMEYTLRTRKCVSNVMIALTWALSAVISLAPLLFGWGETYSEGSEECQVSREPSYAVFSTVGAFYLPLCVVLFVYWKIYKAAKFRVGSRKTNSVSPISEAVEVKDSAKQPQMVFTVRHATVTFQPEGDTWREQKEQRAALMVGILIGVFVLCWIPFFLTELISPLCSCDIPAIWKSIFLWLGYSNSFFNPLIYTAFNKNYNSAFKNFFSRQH

AC50, active:
CCN(CC)C(=O)c1cc(S(=O)(=O)Cc2ccccc2)c(N2CCC(c3ccccc3)CC2)cc1N(CC)CCN(C)C 4.84 µM
CN(C)c1ccc(C(=C2C=CC(=[N+](C)C)C=C2)c2ccc(N(C)C)cc2)cc1 1.99 µM
NCc1cccc(C2CCN(C(=O)c3ccc(C#Cc4ccccc4F)o3)CC2)c1 18.4 µM
CCOC(=O)O[C@H](C)OC(=O)c1ccc2c(c1)cc(C(=O)NC1CCN(C(C)C)CC1)n2Cc1cc(-c2ccc(Cl)s2)on1 6.7 µM
CCN(Cc1cccnc1)C(=O)c1cccc(Cl)c1[C@]1(C)C(=O)N(Cc2ccc(OC)cc2OC)c2ccc(Cl)cc21 4.88 µM
Cc1cc(F)ccc1-c1cc(N2CC[C@@H](O)[C@H]2CO)ncc1N(C)C(=O)C(C)(C)c1cc(C(F)(F)F)cc(C(F)(F)F)c1 7.83 µM
CN(C)C(=O)C1(N2CCCCC2)CCN(CC[C@@]2(c3ccc(Cl)c(Cl)c3)CN(C(=O)c3ccccc3)CCO2)CC1 15.7 µM
CCCCCCCCOC(=O)c1cc(O)c(O)c(O)c1 25 µM
O=c1[nH]sc2ccccc12 14.2 µM
Cc1cc2c(cc1C(F)(F)F)N(C(=O)Nc1ccc(Oc3cccnc3C)nc1)CC2 4.76 µM

outcome, inactive:
O=C(O)Cc1cc(I)c(Oc2ccc(O)c(I)c2)c(I)c1
CN1C(=O)N(c2ccccc2Br)Cc2cnc(Nc3ccc4c(c3)OCC(CO)O4)nc21 (stereo not given)
COc1ccc2cc(S(=O)(=O)N[C@H](CC(=O)N[C@H](Cc3ccc(CN4[C@H](C)CCC[C@@H]4C)cc3)C(=O)N(C)C(C)C)c3ccc4c(c3)OCO4)ccc2c1
CC(C)(C)c1csc(-c2cc3cc(OCc4ccccc4CC(=O)O)ccc3o2)n1
CC/C(=C(/CC)c1ccc(O)cc1)c1ccc(O)cc1

Source: PubChem BioAssay (EPA / NIEHS)
